High-throughput results (PubChem BioAssay)
hcDAF-12 act: H. contortus DAF-12 nuclear receptor activators, primary screen, cell-based, luminescence, HEK293, lit1-tk-luc reporter; HEK293 hcDAF-12 lit1-tk-luc reporter; 0% DMSO, 100% Δ7-dafachronic acid; activation, % at 6.8 µM; hit rate 1.4% among 370,000;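 active = activation above the mean of all tested compounds plus 3 SD, cut at about 5.5% in these data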;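 note: 100% = response to 3 µM Δ7-dafachronic acid high control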
Wee1 degr inh: Wee1 degradation inhibitors, primary screen, cell-based, HeLa, Wee1K328M-luciferase, luminescence | HeLa Luc-Wee1K328M stability; 100% = proteasome inhibitor MG132 effect | AID 1321, 2008 | reporter increase, % at 5 µM | hit rate 1.2% among 220,000 | Wee1-like protein kinase (Homo sapiens), P30291;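 active = activation above the mean of all tested compounds plus 3 SD, set per screening run, cut at about 8.8% in these data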;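 note: cells exposed to compound for 20 h before luminescence read; 0% = DMSO alone and 100% = MG132 at 30 µM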
DAX1 inh-1: DAX1 (NR0B1) inhibitors, primary screen, cell-based, HEK293, Gal4-DAX1, luciferase luminescence. hit rate 0.99% among 340,000. HEK293 Gal4-DAX1 luciferase reporter. Nuclear receptor subfamily 0 group B member 1 (Homo sapiens), P51843. inhibition, % at 6.75 µM;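 active = inhibition above the mean over all tested compounds plus 3 SD, cut at about 4.2% in these data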;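 note: 0% = DAX1-transfected cells with DMSO and 100% = empty-vector control cells with DMSO; inhibition shows as a rise in luminescence from relieved DAX1 repression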
Target sequence (P51843 207-470 limits assumed): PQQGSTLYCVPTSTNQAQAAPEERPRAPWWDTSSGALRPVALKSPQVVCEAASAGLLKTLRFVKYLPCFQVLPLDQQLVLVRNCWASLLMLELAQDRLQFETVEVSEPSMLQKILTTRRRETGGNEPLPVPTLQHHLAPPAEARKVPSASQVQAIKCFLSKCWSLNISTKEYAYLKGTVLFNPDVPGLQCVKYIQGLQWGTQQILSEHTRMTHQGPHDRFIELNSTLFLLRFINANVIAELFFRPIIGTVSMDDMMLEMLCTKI
hgDAF12 agonist: H. glycines DAF-12 receptor agonists, primary screen, cell-based, luminescence, HEK293, GAL4 fusion, UAS-luciferase; activation, % at 6.8 µM; Nuclear hormone receptor DAF-12 (Heterodera glycines), GAL4 fusion; hit rate 1.8% among 370,000; HEK293 GAL4-hgDAF12 UAS-luciferase reporter, agonist luminescence; normalized to butyrate control;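 active = activation above a cutoff set at the mean of all screened compounds plus 3 SD, cut at about 10% in these data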;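 note: 0% = DMSO wells and 100% = sodium butyrate wells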
ssDAF12 agonist: S. stercoralis DAF-12 nuclear receptor activators, primary screen, cell-based, luminescence, HEK293, GRIP1 co-expression, lit1-tk-luc; HEK293 ssDAF-12/GRIP1 lit1-tk-luc reporter; % of 3 µM dafachronic acid response; hit rate 1% among 370,000; Nuclear hormone receptor DAF-12 (Strongyloides stercoralis); activation, % at 6.8 µM;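 active = activation above the mean over all tested compounds plus 3 SD, cut at about 0.9% in these data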;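 note: 0% = DMSO-only wells and 100% = 3 µM delta7-dafachronic acid wells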
DAX1 inh-2: DAX1 (NR0B1) inhibitors on StAR promoter, primary screen, cell-based, luminescence, SF-1 (NR5A1), full-length DAX-1 | HEK293T StAR-luciferase reporter, SF-1/DAX-1 repression relief | inhibition, % at 6.8 µM | hit rate 1.1% among 370,000;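 active = inhibition above the mean over all tested compounds plus 3 SD, cut at about 3.6% in these data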;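 note: 0% = DAX-1 cells with DMSO and 100% = cells lacking DAX-1 with DMSO; higher inhibition means more luminescence from relief of DAX-1 repression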
DAX1 inh confirm: DAX1 (NR0B1) inhibitors relieving SF-1 repression, confirmation, cell-based, luminescence, HEK293T, full-length DAX-1, SF-1 activated StAR promoter; shares compounds with DAX1 inh-2; HEK293T StAR-promoter luciferase reporter, SF-1/DAX-1 repression; inhibition, % at 6.8 µM; hit rate 87% among 2,400;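 active = inhibition above the average of every tested compound plus 3 SD, cut at about 3.8% in these data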;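 note: 0% = DAX-1 cells with DMSO and 100% = no DAX-1 control cells with DMSO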
Target sequence (P51843 whole entry, looked up): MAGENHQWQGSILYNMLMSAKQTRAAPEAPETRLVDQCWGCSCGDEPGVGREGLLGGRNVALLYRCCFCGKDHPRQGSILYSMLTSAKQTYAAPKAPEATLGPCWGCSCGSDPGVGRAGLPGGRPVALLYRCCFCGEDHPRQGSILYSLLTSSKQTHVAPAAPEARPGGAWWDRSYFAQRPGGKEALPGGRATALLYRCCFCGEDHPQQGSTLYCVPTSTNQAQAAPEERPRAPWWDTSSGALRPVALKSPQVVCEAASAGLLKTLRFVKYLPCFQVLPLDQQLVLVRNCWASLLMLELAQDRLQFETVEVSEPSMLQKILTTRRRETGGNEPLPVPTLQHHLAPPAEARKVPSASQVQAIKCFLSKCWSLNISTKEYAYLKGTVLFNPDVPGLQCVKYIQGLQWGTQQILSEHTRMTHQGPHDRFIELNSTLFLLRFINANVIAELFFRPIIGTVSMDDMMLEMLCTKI
SF1 AF2mut Luc: StAR reporter signal changes without DAX1, counter-screen for DAX1 inhibitor project, cell-based, luminescence, AF-2 mutant SF-1, transactivation. shares compounds with DAX1 inh-2. HEK293 StAR-luciferase, SF-1 AF2 mutant. inhibition, % at 6.8 µM. hit rate 78% among 2,400. AID 652136, 2013;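 active = inhibition above the mean of all tested compounds plus 3 SD, cut at about 3% in these data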;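 note: 0% = DAX-1 transfected cells with DMSO and 100% = cells without DAX-1 with DMSO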
LXR ag: LXR agonists, Gal4 luciferase reporter, confirmation, counter-screen for hcDAF-12 agonist project, cell-based, luminescence, HEK293, H. contortus campaign. shares compounds with hcDAF-12 act. HEK293 Gal4-LXR tk-luc reporter, 24 h; normalized: DMSO 0%, positive control 100%. activation, % at 6.8 µM. 3,400 tested, under 10 active. AID 743027, 2013;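 active = mean percent activation of the reporter above a cutoff set as the average over tested compounds plus their standard deviation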
hcDAF12 ag: H. contortus DAF-12 receptor agonists, confirmation, cell-based, luminescence, HEK293, lit1-tk-luc, triplicate. AID 743032, 2013. hit rate 61% among 3,400. shares compounds with hcDAF-12 act. activation, % at 6.8 µM. HEK293 hcDAF-12 lit1-tk-luc reporter; % of Δ7-dafachronic acid response;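 active = mean activation across triplicate tests above the threshold derived from the earlier primary screen, cut at about 5.5% in these data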;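 note: 0% = DMSO only wells and 100% = 3 µM Δ7-dafachronic acid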
hgDAF12 ag: H. glycines DAF-12 receptor agonists, confirmation, cell-based, luminescence, HEK293, GAL4-LBD fusion | shares compounds with hgDAF12 agonist | HEK293 GAL4-hgDAF12 luciferase reporter, agonist mode; percent of butyrate response | activation, % at 6.8 µM | hit rate 80% among 3,300;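 active = mean activation over triplicate wells above the hit cutoff derived from the earlier primary screen, cut at about 11% in these data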;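 note: 0% = DMSO low control and 100% = 2 mM sodium butyrate high control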
LXRb DAF12 ctr: LXR agonists, Gal4 luciferase reporter, confirmation, counter-screen for hgDAF-12 agonist project, cell-based, luminescence, HEK293, H. glycines campaign. shares compounds with hgDAF12 agonist. 24 h. activation, % at 6.8 µM. 3,300 tested, under 10 active. AID 743051, 2013;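 active = mean activation of the triplicate above a set limit carried over from the primary screen, none filed active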
An asterisk follows results filed as active. In the library only some 4.6% were active in any assay of this set; here they are far more common.

What do the screens show for `NC(=Nc1ccccc1)NC(=O)c1nc(Cl)c(N)nc1N`?
hcDAF-12 act: 0.6; DAX1 inh-1: 2.8; hgDAF12 agonist: 17.2*; ssDAF12 agonist: -1.1; DAX1 inh-2: 5.4*; DAX1 inh confirm: 8.2*; SF1 AF2mut Luc: 6.4*; hgDAF12 ag: 14.2*; LXRb DAF12 ctr: 0.5

Results for CC(Cc1ccccc1)NC(=O)c1ccc([N+](=O)[O-])cc1 (configuration not stated) ?
hcDAF-12 act: 5.7*; Wee1 degr inh: 3.5; DAX1 inh-1: 3.1; hgDAF12 agonist: 14.1*; ssDAF12 agonist: 0.5; DAX1 inh-2: 4.8*; DAX1 inh confirm: 14.3*; SF1 AF2mut Luc: 8.9*; hgDAF12 ag: 14.5*; LXRb DAF12 ctr: 0.6

How did Cc1nc(N)sc1-c1csc(Nc2ncccn2)n1 do in these assays?
hcDAF-12 act: 3.6; Wee1 degr inh: 0.7; DAX1 inh-1: 1.3; hgDAF12 agonist: 16.2*; ssDAF12 agonist: -0.2; DAX1 inh-2: 5.4*; DAX1 inh confirm: 8.4*; SF1 AF2mut Luc: 4.8*; hgDAF12 ag: 12.5*; LXRb DAF12 ctr: 0.5

How did CCn1cnc2cc(NCc3nc4ccccc4n3C)ccc21 do in these assays?
hcDAF-12 act: 14.8*; Wee1 degr inh: 1.8; DAX1 inh-1: -0.3; hgDAF12 agonist: 18.4*; ssDAF12 agonist: 1.1*; DAX1 inh-2: 5.9*; DAX1 inh confirm: 10.3*; SF1 AF2mut Luc: 4.8*; LXR ag: 1.4; hcDAF12 ag: 7.5*; hgDAF12 ag: 12.7*; LXRb DAF12 ctr: 0.9

Results for O=C(COC(=O)c1ccc2ncsc2c1)Nc1ccccc1Cl ?
hcDAF-12 act: 2.9; DAX1 inh-1: 0.3; hgDAF12 agonist: 8.2; ssDAF12 agonist: -1.8; DAX1 inh-2: 0.9

How did C/C(=N\Nc1cccc2cccnc12)c1ccccn1 do in these assays?
hcDAF-12 act: 13.8*; Wee1 degr inh: -0.9; DAX1 inh-1: -0.7; hgDAF12 agonist: 27.5*; ssDAF12 agonist: 2.0*; DAX1 inh-2: 6.3*; DAX1 inh confirm: 16.9*; SF1 AF2mut Luc: 7.8*; LXR ag: 1.9; hcDAF12 ag: 13.3*; hgDAF12 ag: 22.5*; LXRb DAF12 ctr: 1.3

How did CCCCn1nc(-c2ccccc2)c2nc3ccccc3nc21 do in these assays?
Wee1 degr inh: -0.3

Results for COC(=O)c1sc2nc3c(cc2c1N)CCCC3 ?
hcDAF-12 act: 6.5*; Wee1 degr inh: 2.3; DAX1 inh-1: 3.3; hgDAF12 agonist: 24.7*; ssDAF12 agonist: 0.2; DAX1 inh-2: 5.1*; DAX1 inh confirm: 12.7*; SF1 AF2mut Luc: 6.8*; hgDAF12 ag: 18.5*; LXRb DAF12 ctr: 1.0

Results for O=C(COC(=O)Cn1cnc2ccccc2c1=O)Nc1ccc(Cl)cc1 ?
hcDAF-12 act: 0.9; Wee1 degr inh: -1.9; DAX1 inh-1: -1.3; hgDAF12 agonist: -0.5; ssDAF12 agonist: -0.5; DAX1 inh-2: -0.6

How did O=C(COc1ccc2ccccc2c1)Nc1nc2ccccc2[nH]1 do in these assays?
hcDAF-12 act: 1.3; Wee1 degr inh: -2.2; DAX1 inh-1: -0.3; hgDAF12 agonist: 3.2; ssDAF12 agonist: -0.3; DAX1 inh-2: -0.1

What do the screens show for `CC(C)N1C(=O)NC2NC(=O)N(C(C)C)C21` (configuration not stated)?
hcDAF-12 act: -1.3; hgDAF12 agonist: 3.2; ssDAF12 agonist: -0.5; DAX1 inh-2: 0.9

What do the screens show for `Cc1ccc(NC(=O)CSc2nccn2Cc2ccco2)c(C)c1`?
hcDAF-12 act: 7.2*; DAX1 inh-1: 0.5; hgDAF12 agonist: 13.6*; ssDAF12 agonist: -0.1; DAX1 inh-2: 6.3*; DAX1 inh confirm: 7.8*; SF1 AF2mut Luc: 3.2*; LXR ag: 0.9; hcDAF12 ag: 7.0*; hgDAF12 ag: 13.7*; LXRb DAF12 ctr: 0.6

Results for Cc1ccccc1C(=O)N1CCC(C(=O)N2CCCc3ccccc32)CC1 ?
hcDAF-12 act: 2.1; DAX1 inh-1: -0.5; hgDAF12 agonist: -1.6; ssDAF12 agonist: -0.3; DAX1 inh-2: 0.5

How did CCn1c2ccccc2c2cc(NC(=O)COC(=O)c3cc(Cl)cc(Cl)c3)ccc21 do in these assays?
hcDAF-12 act: -2.3; hgDAF12 agonist: 2.7; ssDAF12 agonist: -1.7; DAX1 inh-2: -0.7
